40 compounds from ChEMBL document CHEMBL3988442, “University of Dundee, Small-Polar-MMV Screening Library” (2021) can be followed below.

The assay deals with T1, Aspartate--tRNA(Asp/Asn) ligase (Mycobacterium tuberculosis (strain ATCC 25618 / H37Rv)) (UniProt P9WFW3).
T1 sequence (whole entry): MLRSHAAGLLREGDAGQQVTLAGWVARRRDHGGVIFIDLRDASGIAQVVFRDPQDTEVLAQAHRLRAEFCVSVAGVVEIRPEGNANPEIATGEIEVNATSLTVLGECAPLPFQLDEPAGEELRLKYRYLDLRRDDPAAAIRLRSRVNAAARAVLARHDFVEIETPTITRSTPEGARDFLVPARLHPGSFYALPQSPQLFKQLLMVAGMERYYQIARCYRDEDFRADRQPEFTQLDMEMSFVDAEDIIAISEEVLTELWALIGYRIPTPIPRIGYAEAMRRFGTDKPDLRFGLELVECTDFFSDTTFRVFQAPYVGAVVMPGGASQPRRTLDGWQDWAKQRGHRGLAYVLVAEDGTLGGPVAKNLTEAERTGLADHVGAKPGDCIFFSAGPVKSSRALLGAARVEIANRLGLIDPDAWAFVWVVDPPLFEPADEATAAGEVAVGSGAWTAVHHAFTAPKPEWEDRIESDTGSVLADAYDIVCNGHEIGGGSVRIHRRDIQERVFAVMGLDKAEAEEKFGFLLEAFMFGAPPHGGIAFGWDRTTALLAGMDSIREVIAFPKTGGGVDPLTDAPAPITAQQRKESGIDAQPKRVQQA
Nature of the assay: Assay for Asp RNA synthetase-1 from Mycobacterium tuberculosis. The format is functional. Conditions: 30 µM. Set-up: scale not given: in the data most compounds retested in dose-response had high values.
For the compound `CCc1nc(CCNC(=O)Nc2cc(C(N)=O)sc2C)cs1`, the Percent Effect was -1.32%.
For `c1ccc2c(N3CCCCC3Cn3cncn3)ncnc2c1` (stereo not given) the value was 0.172%; for `CCN(CC)c1ccc(-c2nc(-c3cccc(OC)c3OC)no2)cn1`, -4.22%; for `CC(C)(N)CN1CCC(c2nnc(CN3CCCC3)n2C2CC2)CC1`, -1.87%.
Consider `COc1ccc(CNC(C)c2cccc(Cl)c2)c(OC)c1OC` (stereo not given), for which the Percent Effect was -3.05%.
For `Cn1ccnc1SCc1nc(C(C)(C)NC(=O)OC(C)(C)C)no1` the value was -0.333%; for `Cc1cc(C)n(CC2CCCCN2CC(=O)Nc2cccnc2)n1` (stereo not given), -0.655%; for `CCOCCn1nnc(C2(NC(=O)c3ccccc3)CCCC2)n1`, -3.44%.
The figure for `O=C1CCC2(CCN(Cc3cc(F)ccc3Cl)CC2)CN1C1CCCC1` is 0.0575%; for `COc1ncccc1C(=O)N1CCC(CNC(C)=O)CC1` it is 1.83%; for `CN(C)C(=O)CN(C)C(=O)c1cnc(Cc2ccc(F)cc2)s1` it is -1.57%.
For `c1nc(N2CCCCC2Cn2cncn2)c2ccsc2n1` (stereo not given) the value was -0.379%; for `Cc1cc(C2CCCN2C(=O)NCc2cccc(F)c2)on1` (stereo not given), -1.23%.
`Cc1nn(C)cc1C(=O)N1C[C@H]2CC[C@@H]1CN(S(=O)(=O)N(C)C)C2`: the Percent Effect turned out to be 1.62%.
The figure for `CCN(CC1CN(CCc2ccccn2)CCO1)c1cccnn1` (stereo not given) is -1%; for `O=C(O)c1ccn(-c2ccccc2NS(=O)(=O)c2ccccc2)n1` it is 1.9%; for `CNC(=O)Cn1cc(C#N)c(=O)c2cc(Br)ccc21` it is 0.0345%.
`Cc1cc(S(=O)(=O)N2CCCc3cc(F)cc(F)c32)sc1C(=O)O`: the Percent Effect is -0.908%.
The figure for `COc1cccc(-c2noc(-c3ccc(NCC4CC4)nc3)n2)c1OC` is -3.57%; for `CCc1nc(NS(=O)(=O)c2ccc(C)cc2Cl)no1` it is -5.6%.
With `O=C1O[C@@H]2CN(Cc3ccccc3)C[C@@H]2N1CCCN1CCOCC1`, the Percent Effect is -3.37%.
In the case of `O=C(c1ccncc1)N1C[C@@H]2CC[C@H](C1)N(C(=O)N1CCOCC1)C2`, the Percent Effect is 2.77%.
Turning to `COc1ccccc1OCCN1CCCC(c2noc(C3CC3)n2)C1` (stereo not given), the Percent Effect is -2.65%.
For `O=c1oc(-c2cccs2)nn1CC(O)c1ccc(F)cc1` (stereo not given) the value was -0.425%; for `CC(C)(C)OC(=O)NC(C)(C)c1noc(CN2CCCCC2)n1`, -0.448%.
The figure for `CC(C)N(C)CC(=O)NC1CCc2nccn2C1` (stereo not given) is 1.39%; for `Cc1nn(C)c(C)c1C1COCCN1c1ncnc2sccc12` (stereo not given) it is 0.54%; for `CS(=O)(=O)NCC(=O)N1CCCC1c1noc(C2CC2)n1` (stereo not given) it is 0.264%.
The figure for `CC(=O)N1CCCN(c2nccc(-c3cn(C)nc3C)n2)CC1` is -4.22%; for `CCc1nc(CCNC(=O)Nc2ccc(C(=O)NC)cc2C)cs1` it is -2.88%.
Turning to `Cc1cc(C)n(CC(=O)N(C)Cc2csc(-c3cccs3)n2)c(=O)n1`, the Percent Effect was -0.356%.
For `O=C(NCCNS(=O)(=O)c1ccc2c(c1)CCCC2)c1ccoc1` the value was 8.29%; for `N#Cc1ccnc(N2CCC(c3nccn3Cc3cscn3)CC2)c1`, -4.66%; for `CCC(CO)N(Cc1ccccn1)C(=O)c1ccc2c(c1)CCO2` (stereo not given), -5.37%.
The figure for `CN(CCO)Cc1nnc(C2CCN(C(=O)c3cccnc3)CC2)n1C` is -0.977%; for `Cc1ccc(C(=O)N2CCN(S(C)(=O)=O)CC2)cc1N1CCNC1=O` it is -4.61%.
The figure for `CN(CCO)Cc1nnc(C2CCN(C(=O)C(C)(C)C)CC2)n1C` is 3.14%.
Take `CCCS(=O)(=O)N1CCC(NC(=O)c2cc(C)c(CC)s2)CC1`: the Percent Effect was -2.13%.
For `FC(F)(F)COCCN1CCCC(c2noc(C3CC3)n2)C1` (stereo not given) the value was -0.517%; for `O=C(c1cnn(-c2ccccc2F)c1)N1CCN(CCO)CC1`, -3.94%.
